CYP2C19 activ = human CYP2C19 activators, primary screen, biochemical, luminescence; Cytochrome P450 2C19 (Homo sapiens), P33261; recombinant CYP2C19, luciferin-H EGE luminescence; active compounds read high; 0 = fully inhibited enzyme, 1 = untreated enzyme; activation factor at 5 µM; 96,000 tested, under 10 active; AID 1025, 2008;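 active = activation factor of at least 2 at 5 µM in the primary screen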
CYP2C9 activ = human CYP2C9 activators, primary screen, biochemical, luminescence | activation factor at 5 µM | recombinant CYP2C9, luciferin-H conversion; active compounds read high; factor 1 = untreated enzyme, 0 = blocked | AID 1024, 2008 | Cytochrome P450 2C9 (Homo sapiens), P11712 | hit rate 1.4% among 96,000;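 active = activation factor of 2 or more for CYP2C9 at a 5 µM dose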
Target sequence (P11712 whole entry, looked up): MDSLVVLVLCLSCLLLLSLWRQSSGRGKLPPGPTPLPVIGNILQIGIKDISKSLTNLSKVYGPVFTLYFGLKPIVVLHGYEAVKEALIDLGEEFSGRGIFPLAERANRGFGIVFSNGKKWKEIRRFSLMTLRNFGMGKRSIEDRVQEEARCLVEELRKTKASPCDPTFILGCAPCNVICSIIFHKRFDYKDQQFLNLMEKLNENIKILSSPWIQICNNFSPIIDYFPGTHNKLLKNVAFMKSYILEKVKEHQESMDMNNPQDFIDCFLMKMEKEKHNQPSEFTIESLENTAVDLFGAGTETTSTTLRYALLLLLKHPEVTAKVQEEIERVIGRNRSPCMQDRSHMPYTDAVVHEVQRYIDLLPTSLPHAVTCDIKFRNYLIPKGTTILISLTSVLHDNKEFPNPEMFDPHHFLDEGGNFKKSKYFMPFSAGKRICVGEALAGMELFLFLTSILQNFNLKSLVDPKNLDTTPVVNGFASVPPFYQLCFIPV
CYP2C9 inhib = blockers of cytochrome P450 2C9 activity – biochemical, luminescence, ADME assay, primary screen | P11712 | CYP2C9 Supersomes, luciferin-H conversion | inhibition, % at 5 µM | hit rate 20% among 96,000;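 active = blocking of liver enzyme CYP2C9 beyond about 50% at 5 µM, limit read from the data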
PostGolgi ctrl = growth inhibition of yeast control strain, primary screen, counter-screen for post-Golgi transport modulator project. efflux-deficient yeast background strain, growth absorbance A615, 16 h. inhibition, % at 10 µM. hit rate 5% among 98,000. AID 738, 2007
PostGolgi yeast = phenotypic screen on post-Golgi transport, primary screen | inhibition, % at 10 µM | hit rate 0.9% among 98,000 | AID 739, 2007 | post-Golgi transport phenotypic cell assay;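 also: yeast cells grown in 1536-well plates; yeast grown about 18 h at 30C before absorbance read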
CYP2C19 inh = blockers of cytochrome P450 2C19 activity – biochemical, luminescence, ADME assay, primary screen; hit rate 21% among 96,000; inhibition, % at 5 µM; CYP2C19 Supersomes, luciferin-H EGE luminescence, 30 min;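 active = CYP2C19 inhibition above a set limit at 5 µM in the primary screen, cut at about 50% in these data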
Of the large screens only hits and unclear results are named; the others gave an inactive call. In the library only some 32% were active in any assay of this set; here they are far more common. Rule as the data show it, unless noted: active = inhibition above about 30%; inactive = the rest.

S=c1[nH]nc(-c2cc(-c3ccco3)[nH]n2)n1-c1ccccc1Cl	none
CCOC(=O)c1nn(-c2ccccc2)c(-c2ccccc2)c1C(=O)c1ccccc1	CYP2C9 inhib 59
CCN(CC)c1ccc(/C=N/n2c(C)cc(C)cc2=O)cc1	none
CCOC(=O)c1c(NC(=O)CSc2nnc(-c3ccccc3)n2CC)sc(C(C)=O)c1C	CYP2C9 inhib 97.3, CYP2C19 inh 89.7
CC(C)(C)C(=O)Oc1cc(N)n(S(=O)(=O)c2ccccc2)n1	none
CCOC(=O)c1sc(NC(=S)NC(=O)c2ccccc2Cl)c(C(=O)OCC)c1C	none
CCOC(=O)N1CCN(CC(=O)Nc2c(C(=O)OC)[nH]c3ccccc23)CC1	none
O=C(c1ccco1)N1CCN(C(=O)c2oc(=O)c3ccccc3c2-c2ccccc2)CC1	CYP2C9 inhib 60 (no result: PostGolgi ctrl)
CS(=O)(=O)N1CCC(c2noc(-c3ccc(C(F)(F)F)cc3)n2)CC1	none
COc1ccc(N2C(=O)C(Cl)=C(N3CCN(Cc4ccccc4)CC3)C2=O)cc1	none
NC(=O)CSc1nnc(-c2cc(-c3cccs3)nc3ccccc23)o1	none
Cn1c(CN2CCN(CC#N)CC2)c(C#N)c2ccccc21	CYP2C9 activ 2.9
CCCCOC(=O)C(C#N)c1nc2ccccc2nc1N1CCN(Cc2ccc3c(c2)OCO3)CC1 (configuration not stated)	CYP2C9 inhib 92, CYP2C19 inh 65
CCN(CC)C(=O)CSc1ccccc1N	none
c1coc(CN2CN=C(Nc3nc4ccccc4s3)NC2)c1	none
COCCNC(=O)c1ccccc1NC(=O)c1ccc(OC)c(OC)c1	none
Cc1nn(-c2ccccc2)c(C)c1/C=N/NC(=O)c1cc(C(C)(C)C)[nH]n1	CYP2C9 inhib 58
Cc1ccc(-n2ncc(C#N)c2/N=C/N2CCCCCC2)cc1	CYP2C9 inhib 91, CYP2C19 inh 97
COc1ccc(-n2nnnc2-c2cnc3cc4c(cc3c2C)OCO4)cc1	none
O=C(Cc1ccccc1)NCC1CCCO1 (configuration not stated)	none
Cc1ccsc1C1Nc2ccc3ncccc3c2C2=C1C(=O)CCC2 (configuration not stated)	CYP2C9 inhib 84.8, CYP2C19 inh 89.9
CCn1c(-c2cc(-c3ccc(OC(C)C)cc3)nc3ccccc23)n[nH]c1=S	CYP2C9 inhib 96.3, CYP2C19 inh 73.5
Cc1cc2cc(CNC(=O)NC3CCCCC3)ccc2[nH]1	CYP2C19 inh 76
Cc1nnc(N(CCC#N)CCC#N)s1	none
COc1ccc(NC(=O)CSc2nnc(CNC(=O)COc3ccc(Cl)cc3)o2)c(OC)c1	none
CC1CC(=O)N(CC(=O)NCc2ccco2)c2ccccc2S1 (configuration not stated)	CYP2C19 inh 52
COc1ccc(CCNc2oc(COc3ccccc3F)nc2C#N)cc1OC	CYP2C9 inhib 91, CYP2C19 inh 96
O=C(CSc1nnnn1C1CCCC1)NCc1ccc2c(c1)OCO2	CYP2C9 inhib 61
CCOc1ccccc1N(CC(=O)Nc1ccccc1C(=O)O)S(C)(=O)=O	CYP2C9 inhib 97
CC1CCCN(C(=O)c2ccncc2)C1 (configuration not stated)	CYP2C19 inh 82
CS(=O)(=O)N1CCN(c2ccccc2NC(=O)c2ccc(-c3ccc(Cl)cc3Cl)o2)CC1	CYP2C9 inhib 50
CCCC1C2CN(C(C)C)CC=C2C(C#N)=C(N)C1(C#N)C#N (configuration not stated)	none
CCCCCOC(=O)C1=C(C)Nc2ncnn2C1c1cccs1 (configuration not stated)	CYP2C19 inh 78.3
COc1ccccc1C(=O)Nc1ccccc1N1CCN(S(C)(=O)=O)CC1	CYP2C9 inhib 74.3, CYP2C19 inh 68.8
O=C(NCc1ccco1)C(NS(=O)(=O)c1cccc2nsnc12)c1ccccc1 (configuration not stated)	none
Cc1nn(C)c(Oc2ccc(Cl)cc2)c1C(=O)O	none
Cc1cc(C(=O)Nc2nc3c(C)cccc3s2)c(C)o1	none
Cc1noc(C(=O)N2CC3(C)CC2CC(C)(C)C3)c1Cl (configuration not stated)	CYP2C19 inh 82
Cc1cc(C)nc(N(C#N)Cc2ccccc2Cl)n1	CYP2C9 activ 2.8, CYP2C19 inh 68.4
COC(=O)C1=C(C)NC(=O)C1(NC(=O)CN1CCCC1=O)C(F)(F)F (configuration not stated)	none (no result: CYP2C19 activ, CYP2C9 activ, CYP2C9 inhib, CYP2C19 inh)
COc1ccc(CCNC(=O)CSc2nc(N)c(C#N)c(-c3cccs3)c2C#N)cc1OC	none
CCN(CC(=O)Nc1ccc([N+](=O)[O-])cc1OC)c1ccccc1	CYP2C9 inhib 78, CYP2C19 inh 53
CC(=O)c1cc(-c2ccccc2)n(CCC(=O)NCc2cccs2)c1C	CYP2C9 inhib 54, CYP2C19 inh 73
Cc1cc(=S)n(-c2ccccc2)n1C	none
Cc1nc2sc3c(c2c2nnc(SCC(=O)NCc4ccco4)n12)CCCC3	CYP2C9 inhib 71.5, CYP2C19 inh 97.6
COC(=O)c1ccc(C(=O)OC)c(NC(=O)N2c3ccccc3Sc3ccccc32)c1	CYP2C9 inhib 50.6
c1cncc(-c2nc(-c3ccc4c(c3)OCO4)cs2)c1	CYP2C19 inh 69.3
CN(C)c1ccc(NC(=O)CC2NCCNC2=O)cc1 (configuration not stated)	none
Cc1cc(/C=N/NC(N)=O)c(C)c(CO)c1	none
Oc1ccc2ccccc2c1C=Nc1ccccc1-c1nc2ccccc2[nH]1	CYP2C9 inhib 95.0
CC(C)c1ccc(C2CC(=O)N3CN(Cc4ccco4)CSC3=C2C#N)cc1 (configuration not stated)	CYP2C9 inhib 72.7
O=C1NC(c2ccccc2)=C(c2ccc3ccccc3n2)C(c2ccncc2)N1 (configuration not stated)	CYP2C9 inhib 88.8, CYP2C19 inh 83.4
Cc1cc(C)n2nc(SCc3nnc(SCc4ccccc4Cl)s3)nc2n1	PostGolgi ctrl 36
CCC(=O)Nc1cccc(C(=O)/C=C/c2ccccc2)c1	CYP2C9 activ 2, CYP2C19 inh 59.6

Compound activity from PubChem BioAssay.
